TbPYK inhibitor – inhibitors of Trypanosoma brucei pyruvate kinase. Q57TT1. TbPYK enzyme, Kinase-Glo Plus ATP luminescence, 45 min. Potency, µM (doses to about 76.8 µM), inactives show at the top dose activity, negative = inhibition, hits mostly inhibitors. 410,000 tested, 0.12% active. AID 624173; also: potency is read from the fitted curve at half-maximal effect; % is scaled to controls: 0 for no effect and ±100 for the full control effect; nearly all actives have a fitted effect of over 50% in size
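Activity of T. brucei pyruvate kinase was followed by Kinase-Glo Plus luminescence after the enzyme reacted 45 min at room temperature with 130 uM ADP (final) and substrate. Test compounds were added before ADP at multiple concentrations.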
FBPA Giardia inh – inhibitors of Giardia lamblia fructose-1,6-bisphosphate aldolase; A8B2U2; purified Giardia FBPA; Potency, µM (highest dose often 59.6 µM), for the others: top-dose activity, negative = inhibition, actives largely listed as inhibitors; 290,000 tested, 0.71% active; AID 2451; also: potency is read from the fitted curve at half-maximal effect; % is scaled to controls: 0 for no effect and ±100 for the full control effect; nearly all actives have a fitted effect of over 55% in size
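Giardia FBPA (40 nM reagent) was preincubated 10 min at RT with compound (up to 57.5 uM final), then substrate plus GAPDH/TPI/NAD/arsenate coupling system with diaphorase/resazurin was added; resorufin fluorescence (525/598 nm) was read after 20 min.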
Sm TGR block – S. mansoni TGR enzyme inhibition. purified TGR, DTNB reduction, TNB absorbance 405 nm. 360,000 tested, 3% active. Potency, µM (top dose mostly 114 µM), for inactives: at the highest dose activity change, negative = inhibition, most hits filed as inhibitors; also: potency is read from the fitted curve at half-maximal effect; % is scaled to controls: 0 for no effect and ±100 for the full control effect; nearly all actives have a fitted effect of over 60% in size
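Kinetic colorimetric format: TGR-catalysed, NADPH-driven DTNB reduction monitored via TNB absorbance. Enzyme dispensed at 20 nM; compound exposure 15 min at room temperature before reaction start.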
Shiga toxin inh – Shiga toxin inhibition; Vero cells, Shiga toxin protein synthesis inhibition reporter; inhibition, % at 38.7 µM; 290,000 tested, 9.2% active; AID 2315; in the data active = inhibition mostly above about 28%, no sharp cut-off; inactive = mostly below about 43%; also: 0% is about no effect
LmPK inh – inhibitors of Leishmania mexicana pyruvate kinase; Q27686; purified LmPK, Kinase-Glo ATP luminescence, 1 h; Potency, µM (top dose mostly 57.5 µM), for inactives: top-dose activity change, negative = inhibition, usual class: inhibitors; 290,000 tested, 0.37% active; AID 1721; also: potency is read from the fitted curve at half-maximal effect; % is scaled to controls: 0 for no effect and ±100 for the full control effect
Target sequence (Q27686 whole entry, looked up): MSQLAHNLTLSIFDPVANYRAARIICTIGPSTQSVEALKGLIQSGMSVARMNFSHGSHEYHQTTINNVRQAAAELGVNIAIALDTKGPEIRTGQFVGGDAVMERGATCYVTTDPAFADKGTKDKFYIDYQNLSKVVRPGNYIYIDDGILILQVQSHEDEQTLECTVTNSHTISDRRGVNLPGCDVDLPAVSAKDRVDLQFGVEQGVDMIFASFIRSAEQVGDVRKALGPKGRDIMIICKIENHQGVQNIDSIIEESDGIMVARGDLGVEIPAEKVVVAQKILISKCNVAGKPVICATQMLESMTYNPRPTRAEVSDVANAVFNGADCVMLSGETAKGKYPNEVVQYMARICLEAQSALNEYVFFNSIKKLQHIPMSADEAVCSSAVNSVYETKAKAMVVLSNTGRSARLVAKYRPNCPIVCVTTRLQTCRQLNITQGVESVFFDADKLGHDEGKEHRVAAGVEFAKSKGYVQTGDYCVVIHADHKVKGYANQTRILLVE
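0.1 nM LmPK, 0.5 mM PEP, 0.1 mM ADP; 50 mM imidazole pH 7.2, 7 mM MgCl2, 50 mM KCl; 1 h RT. Kinase-Glo luminescence readout, normalized to no-enzyme (full inhibition) and uninhibited wells.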
Cycloheximide cs – counter-screen hit for Shiga toxin inhibitors, cycloheximide; cell reporter, cycloheximide protein synthesis inhibition counterscreen; max response, %; 300,000 tested, 12% active; in the data active = max response mostly above about 13%, no sharp cut-off; inactive = mostly below about 14%; also: read at 38.3 µM for the half of the compounds with a filed dose; 0% is about no effect
* = called active by the depositor. Many of the other results were omitted from the sample, so hits are more common in it than they were. Unless noted, calls follow the shape of the dose curve; as a rule, active = well fitted curve in the direction sought with a large enough effect; inconclusive = small, poorly fitted or top-dose-only effect, or another doubt; inactive = no such curve, though single readings can be large; an effect the other way counts as inactive or inconclusive.

Screening COc1ccc(Br)cc1C1Nc2cccc3cccc(c23)N1 returned TbPYK inhibitor -7%, FBPA Giardia inh -28%, Sm TGR block inconclusive, LmPK inh 1% and Cycloheximide cs 30*.
CCOc1ccccc1C1C(C#N)=C(N)Oc2cc(C)n(C)c(=O)c21 (configuration not stated) was read as TbPYK inhibitor -9%, FBPA Giardia inh inconclusive, Sm TGR block 40µM*, Shiga toxin inh -3, LmPK inh 0% and Cycloheximide cs -2.
For CCOc1ccccc1/C=N/NC(=O)c1cc(C(C)C)[nH]n1 the results were TbPYK inhibitor -4%, FBPA Giardia inh 6%, Sm TGR block 18%, Shiga toxin inh 65*, LmPK inh 0% and Cycloheximide cs 36*.
CC(=O)c1c(C)[nH]c(C(=O)OCC(=O)NC(C)c2ccccc2)c1C (configuration not stated) was read as TbPYK inhibitor -7%.
For Cc1ccc(CNC(=O)CN(c2ccc(Cl)cc2Cl)S(=O)(=O)c2ccccc2)cc1 the results were TbPYK inhibitor 3% and Sm TGR block -11%.
For Cc1cnc(NC(=O)Nc2ccccc2)c(C)n1 the results were TbPYK inhibitor -8%, FBPA Giardia inh 3%, Sm TGR block 0%, Shiga toxin inh 4, LmPK inh -1% and Cycloheximide cs -3.
`COc1ccc(C(=O)NCC(=O)n2nc(C)cc2C)cc1OC` gave TbPYK inhibitor -1%, FBPA Giardia inh 0%, Sm TGR block 1%, Shiga toxin inh -3, LmPK inh 0% and Cycloheximide cs -6.
`Cc1ccccc1NC(=O)CSc1nccn1C` gave TbPYK inhibitor -4% and Sm TGR block 10%.
`COc1cc(C(=O)Nc2cc(-c3ccccc3)[nH]n2)cc(OC)c1OC` gave TbPYK inhibitor 3%, FBPA Giardia inh 10%, Sm TGR block -9%, Shiga toxin inh -6, LmPK inh 3% and Cycloheximide cs -3.
Cc1cc(-c2nnc(CCC(=O)NCc3ccc(OC(F)(F)F)cc3)o2)no1 was read as TbPYK inhibitor 35%, FBPA Giardia inh 3%, Sm TGR block 3%, Shiga toxin inh 29, LmPK inh 3% and Cycloheximide cs 16*.
For CCOC(=O)CC(=O)CSc1nnc2c(n1)[nH]c1ccccc12 the results were TbPYK inhibitor -5%, FBPA Giardia inh 4%, Sm TGR block 9%, Shiga toxin inh 70, LmPK inh 4% and Cycloheximide cs 20*.
`O=C(N1CCCC1)N1CCN(c2ncnc3c(-c4ccc(Cl)cc4)nsc23)CC1` gave FBPA Giardia inh 3%, Sm TGR block 1%, Shiga toxin inh 97*, LmPK inh -1% and Cycloheximide cs 34*.
For c1cc2c(cc1C1CCCCC1)c1c3n2CCN=C3CCC1 the results were TbPYK inhibitor -8%, FBPA Giardia inh 10%, Sm TGR block 7.9µM*, Shiga toxin inh -5, LmPK inh -3% and Cycloheximide cs -3.
Screening C[C@@](N)(C(=O)O)c1ccc(S(=O)(=O)O)cc1 returned FBPA Giardia inh -13%.
For Cc1ccc(-c2ccc(C3C4C=CCC(C)C4C(=O)N3Cc3ccccc3)c(F)c2)cc1 (configuration not stated) the results were FBPA Giardia inh -7%, Shiga toxin inh 3 and Cycloheximide cs 7.
For CCCc1nc(Cl)c(C#N)c2c1CCCC2 the results were TbPYK inhibitor -1%, FBPA Giardia inh 8%, Sm TGR block 25µM*, Shiga toxin inh -9, LmPK inh -9% and Cycloheximide cs -1.
Screening O=C(CSc1ncccn1)N/N=C/c1ccc(OC2CSC2)cc1 returned TbPYK inhibitor -1%, FBPA Giardia inh 5%, Sm TGR block -7%, Shiga toxin inh 24, LmPK inh 0% and Cycloheximide cs 12.
For CCC1=[N+](CC(=O)c2ccc(C)cc2)CCn2c(C)ccc21 the results were TbPYK inhibitor -12%, FBPA Giardia inh 3%, Sm TGR block -34%, Shiga toxin inh 13, LmPK inh -6% and Cycloheximide cs 23*.
Screening COc1ccc(C2C=C(c3ccccc3)Nc3nc(NS(=O)(=O)c4ccc(C)cc4)nn32)cc1 (configuration not stated) returned TbPYK inhibitor -5% and Sm TGR block -6%.

Source: PubChem BioAssay
